VACV mCherry inh: qHTS for Stage-Specific Inhibitors of Vaccinia Orthopoxvirus: mCherry Reporter Primary qHTS. hit rate 0.63% among 310,000. Vaccinia virus mCherry reporter infection, fluorescence. AID 720579, 2013. Potency, µM (titrated, usually from 36.5 µM), most hits filed as inhibitors; calls by dose curve; tested in A549 cells; further: nearly all actives have a fitted effect of over 35% in size
Pf growth 48h: Primary qHTS for delayed death inhibitors of the malarial parasite plastid, 48 hour incubation. AID 504832, 2011. hit rate 5.9% among 310,000. Potency, µM (titrated, usually from 28.7 µM), actives largely listed as inhibitors. P. falciparum luciferase growth in erythrocytes, 48 h
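In quantitative HTS format, infected erythrocytes bearing luciferase-reporter parasites were treated for a single generation at 37 C. Luminescence after adding detection reagent served as the growth measure.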
AMA1-RON2 inh: qHTS for Inhibitors of AMA1-RON; Towards Development of Antimalarial Drug Lead: Primary Screen; AlphaScreen AMA1-biotinylated RON2 peptide binding; Potency, µM (highest dose often 58.2 µM), actives largely listed as inhibitors; AID 720542, 2013; Plasmodium falciparum AMA1 (3D7) - RON2 peptide interaction; hit rate 0.2% among 360,000; further: nearly all actives have a fitted effect of over 45% in size
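AMA1 (3D7) with his tag at 25 nM final met compounds first, then biotinylated RON2 peptide at 25 nM; detection used donor plus acceptor beads, 10 µg/mL apiece, read by AlphaScreen after 30 min at room temperature.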
Pf growth 96h: Primary qHTS for delayed death inhibitors of the malarial parasite plastid, 96 hour incubation. hit rate 6.9% among 320,000. AID 504834, 2011. P. falciparum luciferase reporter growth, 96 h. Potency, µM (titrated, usually from 28.7 µM), most hits filed as inhibitors
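Luminescence readout: decreased luciferase signal marks inhibited growth of reporter-expressing P. falciparum in infected red cells (2% hematocrit, 0.05% parasitemia final), exposed to compound two generations (96 h, 37 C, 5% CO2).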
VACV Venus inh: qHTS for Stage-Specific Inhibitors of Vaccinia Orthopoxvirus: Venus Reporter Primary qHTS | Potency, µM (titrated, usually from 36.5 µM), hits mostly inhibitors | Vaccinia virus Venus reporter expression, fluorescence | hit rate 0.46% among 330,000; calls by dose curve; tested in A549 cells; further: nearly all actives have a fitted effect of over 30% in size
Of the large screens only hits and unclear results are named; the others gave an inactive call. Sampled rows, rich in hits. Any-hit rate of the full collection: about 8.7%. Unless noted, the call rests on the fitted dose curve; in most records, active means well fitted curve in the direction sought with a large enough effect; inconclusive means small, poorly fitted or top-dose-only effect, or another doubt; inactive means no such curve, though single readings can be large; an effect the other way counts as inactive or inconclusive.

COc1ccc(CNCCCSc2nnnn2C)c(OC)c1	none (no result: Pf growth 48h, AMA1-RON2 inh, Pf growth 96h)
O=S(=O)(c1cccc(Br)c1)N1CCN(c2nc(-c3cccs3)nc3ccccc23)CC1	none (no result: Pf growth 48h, AMA1-RON2 inh, Pf growth 96h)
CCc1nnc(NC(=O)c2ccc(S(=O)(=O)NCC(C)C)cc2)s1	Pf growth 96h 1.65µM
CCN(CC)S(=O)(=O)c1cccc(C(=O)Nc2ccc3c(c2)OCO3)c1	none
CCCNCC1C(Oc2ccc(Cl)cc2Cl)C(=O)N1c1cccc(C)c1C (stereo not drawn)	VACV mCherry inh inconclusive, Pf growth 48h inconclusive, VACV Venus inh inconclusive
CN(Cc1ccccc1)S(=O)(=O)c1ccc(OCC(=O)NCc2ccncc2)cc1	Pf growth 48h 4.65µM
COc1ccc(NC(=O)COc2ccc(S(=O)(=O)NC3CCCCC3)cc2)cc1OC	none (no result: Pf growth 48h, AMA1-RON2 inh, Pf growth 96h)
CC(=O)NC1CSCC1OC(C)=O (stereo not drawn)	Pf growth 96h 9.3µM (no result: VACV mCherry inh)
Cc1nc(=O)c(-c2ccccc2)c(C)n1-c1ccc(C(=O)O)cc1	Pf growth 96h 1.7µM (no result: VACV mCherry inh, VACV Venus inh)
COC(=O)c1c(NC(=O)CN2CCC3(O)CCCCC3C2c2ccc(F)cc2)sc(C)c1C (stereo not drawn)	Pf growth 48h 8.3µM, Pf growth 96h inconclusive
CC(C(=O)Nc1ccc2c(c1)OCCO2)c1ccc([N+](=O)[O-])cc1 (stereo not drawn)	Pf growth 48h 3.3µM (no result: VACV mCherry inh, VACV Venus inh)
O=C(OCCN1CCCCC1)c1ccc(O)cc1	none (no result: VACV mCherry inh, Pf growth 96h, VACV Venus inh)
C=C1C(=O)C=C2CN(C(=O)c3ccccc3)[C@@](Cc3ccc(F)cc3)(C(=O)OC)[C@@H]12	VACV mCherry inh inconclusive, Pf growth 48h inconclusive, Pf growth 96h inconclusive, VACV Venus inh 8.9µM
CCn1nc2cc(C(=O)NCC34CC5CC(CC(C5)C3)C4)ccc2c1OC	Pf growth 48h 11.7µM
CCCn1c(SCc2nc(-c3ccc(OC)cc3OC)no2)nnc1-c1ccc(Cl)cc1	none (no result: Pf growth 48h, AMA1-RON2 inh, Pf growth 96h)
Cc1ccc2c(c1)-c1c(cnn1CC(=O)N1CCN(c3cc(C)ccc3C)CC1)CO2	none (no result: Pf growth 48h, AMA1-RON2 inh, Pf growth 96h)
Cc1cccc(C(=O)NCC(=O)OCc2cc(=O)n3nc(CC(C)C)sc3n2)c1	none (no result: Pf growth 48h, AMA1-RON2 inh, Pf growth 96h)
CCOC(=O)c1c(C)[nH]c(CCC(=O)NCc2cc(OC)c(OC)c(OC)c2)c1C	none (no result: Pf growth 48h, AMA1-RON2 inh, Pf growth 96h)
C=CCn1c(CCNC(=O)c2cccs2)nnc1SCC(=O)Nc1cccc(C(C)=O)c1	Pf growth 96h 9.3µM (no result: VACV mCherry inh)
Cc1ccc(S(=O)(=O)N2CCC(C(=O)NCCN3CCCCCC3)CC2)cc1	Pf growth 48h 12µM (no result: VACV mCherry inh, VACV Venus inh)
COc1cc(-c2cc3n(C)c(C)c(CCC(=O)NCc4ccccc4)c(=O)n3n2)cc(OC)c1OC	none (no result: Pf growth 48h, AMA1-RON2 inh, Pf growth 96h)
Cc1ccc(N(Cc2ccccc2)C(=O)c2cc(S(=O)(=O)N3CCOCC3)ccc2N2CCCC2)cc1	Pf growth 48h 2.62µM, AMA1-RON2 inh inconclusive, Pf growth 96h inconclusive
CC1C/C(=N/N=C2/NC(=O)CS2)CC(C)(C)C1 (stereo not drawn)	Pf growth 96h 10.4µM (no result: VACV mCherry inh)
Cc1ccccc1C1c2[nH]c3ccccc3c2CCN1C(=O)c1ccc(=O)n(C)n1 (stereo not drawn)	Pf growth 48h inconclusive, Pf growth 96h 13.1µM
CCOc1cc(CNc2ccc(N3CCCCC3)cc2)cc(Br)c1OCC(=O)NC(C)(C)C	Pf growth 48h inconclusive, AMA1-RON2 inh 20µM, Pf growth 96h 13µM
Cc1cc(C(=O)NCc2ccccc2C)c2c(C)nn(-c3cccc(F)c3)c2n1	none (no result: Pf growth 48h, AMA1-RON2 inh, Pf growth 96h)
CC(=O)N/C(=C/c1ccccc1)c1ccncc1	none (no result: Pf growth 48h, AMA1-RON2 inh, Pf growth 96h)
N#Cc1c(SCC(=O)Nc2ccc(Cl)cc2Cl)sc2c(O)cc(=O)[nH]c12	Pf growth 48h 2.9µM
NCCCn1c(C(=O)c2ccc(Cl)cc2)c2ccc([N+](=O)[O-])cc2[n+]1[O-]	VACV mCherry inh 7.1µM, Pf growth 48h inconclusive, Pf growth 96h inconclusive, VACV Venus inh inconclusive
COC(=O)/C(=N/Nc1ccccc1)N1CCCc2ccccc21	Pf growth 96h 10µM
OC1(c2cccc(C(F)(F)F)c2)CCN(c2ncnc3c2[nH]c2ccc(F)cc23)CC1	VACV Venus inh 11.2µM (no result: VACV mCherry inh)
